# Key:
# Test in all cases: DAPPL (digital affinity profiling via proximity ligation, sequencing); 10 mM Tris-HCl pH 7.5, 50 mM NaCl, 1 mM DTT, 4% glycerol, room temperature, 30 min; GST-TFs on glutathione beads, 16-mer random dsDNA library, 0.1% formaldehyde crosslink after washing; high values mean tight binding
# Settings in all cases: protein: recombinant; tags: N-terminal GST; dsDNA, one strand shown
# SPIC = molecular target: T1, SPIC (Homo sapiens, UniProt Q8N5J4 1-248)
# T1 sequence: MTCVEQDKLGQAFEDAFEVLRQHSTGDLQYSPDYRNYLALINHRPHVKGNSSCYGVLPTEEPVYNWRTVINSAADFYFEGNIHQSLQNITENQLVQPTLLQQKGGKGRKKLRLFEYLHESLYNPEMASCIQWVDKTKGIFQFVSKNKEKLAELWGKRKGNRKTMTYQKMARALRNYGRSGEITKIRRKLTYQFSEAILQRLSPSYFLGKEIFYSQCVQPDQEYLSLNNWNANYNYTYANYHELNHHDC
# Procedure, shortened: (§1)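 GST fusions of human transcription factors were expressed in yeast and captured with glutathione beads. Once given DNA barcodes and pooled alongside a tag-only sample, they were incubated for 30 min at room temperature with 200 nmole of a random double-stranded 16-mer DNA library in Tris/NaCl/DTT/glycerol buffer, then washed, crosslinked (0.1% formaldehyde), proximity-ligated, PCR-amplified and sequenced on an Illumina NextSeq500. The binding signal of each hexamer is its read frequency for a factor divided by its frequency for the tag-only sample.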
# ELK4 = molecular target: T2, ELK4 (Homo sapiens, UniProt P28324-2 1-405)
# T2 sequence: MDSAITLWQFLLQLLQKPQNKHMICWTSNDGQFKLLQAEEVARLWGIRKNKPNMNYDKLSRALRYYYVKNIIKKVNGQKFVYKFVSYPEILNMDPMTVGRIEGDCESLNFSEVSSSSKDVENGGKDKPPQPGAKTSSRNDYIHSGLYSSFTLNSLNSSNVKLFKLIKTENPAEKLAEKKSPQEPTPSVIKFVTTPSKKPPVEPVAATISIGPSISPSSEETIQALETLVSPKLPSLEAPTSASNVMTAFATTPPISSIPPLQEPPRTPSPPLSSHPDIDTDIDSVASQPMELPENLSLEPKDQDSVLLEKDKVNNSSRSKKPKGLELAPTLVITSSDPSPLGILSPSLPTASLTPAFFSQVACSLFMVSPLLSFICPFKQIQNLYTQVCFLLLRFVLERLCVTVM
# Procedure, shortened: as §1
# GABPA = molecular target: T3, GABPA (Homo sapiens, UniProt Q06546 1-454)
# T3 sequence: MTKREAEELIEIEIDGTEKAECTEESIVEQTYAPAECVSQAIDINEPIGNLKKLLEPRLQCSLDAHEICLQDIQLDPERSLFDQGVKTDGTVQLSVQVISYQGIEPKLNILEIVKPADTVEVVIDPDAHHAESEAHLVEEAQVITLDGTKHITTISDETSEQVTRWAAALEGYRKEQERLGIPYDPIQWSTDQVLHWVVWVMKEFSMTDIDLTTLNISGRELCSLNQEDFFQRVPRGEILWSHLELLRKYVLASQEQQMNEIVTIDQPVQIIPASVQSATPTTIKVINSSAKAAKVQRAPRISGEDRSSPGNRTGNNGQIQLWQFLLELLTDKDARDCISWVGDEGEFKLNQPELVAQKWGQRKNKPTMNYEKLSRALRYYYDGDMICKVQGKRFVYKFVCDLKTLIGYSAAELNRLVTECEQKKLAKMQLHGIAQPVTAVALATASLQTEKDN
# Procedure, shortened: as §1
# ERG = molecular target: T4, ERG (Homo sapiens, UniProt P11308 1-479)
# T4 sequence: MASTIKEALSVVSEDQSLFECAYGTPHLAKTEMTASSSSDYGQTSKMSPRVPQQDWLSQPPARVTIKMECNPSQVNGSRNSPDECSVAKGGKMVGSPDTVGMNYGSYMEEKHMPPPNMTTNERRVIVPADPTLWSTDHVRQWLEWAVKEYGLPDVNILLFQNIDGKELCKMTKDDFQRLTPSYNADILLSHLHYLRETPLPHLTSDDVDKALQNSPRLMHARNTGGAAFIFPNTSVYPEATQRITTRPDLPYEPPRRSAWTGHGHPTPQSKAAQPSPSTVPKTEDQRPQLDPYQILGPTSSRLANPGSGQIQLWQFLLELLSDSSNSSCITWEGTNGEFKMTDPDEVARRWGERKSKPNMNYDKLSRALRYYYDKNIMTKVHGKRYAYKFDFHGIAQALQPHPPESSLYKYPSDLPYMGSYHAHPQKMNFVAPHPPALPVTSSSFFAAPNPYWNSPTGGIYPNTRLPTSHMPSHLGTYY
# Procedure, shortened: as §1
# ELF1 = ELF1 (Homo sapiens, UniProt P32519 1-619)
# Chain of ELF1 (P32519 whole entry): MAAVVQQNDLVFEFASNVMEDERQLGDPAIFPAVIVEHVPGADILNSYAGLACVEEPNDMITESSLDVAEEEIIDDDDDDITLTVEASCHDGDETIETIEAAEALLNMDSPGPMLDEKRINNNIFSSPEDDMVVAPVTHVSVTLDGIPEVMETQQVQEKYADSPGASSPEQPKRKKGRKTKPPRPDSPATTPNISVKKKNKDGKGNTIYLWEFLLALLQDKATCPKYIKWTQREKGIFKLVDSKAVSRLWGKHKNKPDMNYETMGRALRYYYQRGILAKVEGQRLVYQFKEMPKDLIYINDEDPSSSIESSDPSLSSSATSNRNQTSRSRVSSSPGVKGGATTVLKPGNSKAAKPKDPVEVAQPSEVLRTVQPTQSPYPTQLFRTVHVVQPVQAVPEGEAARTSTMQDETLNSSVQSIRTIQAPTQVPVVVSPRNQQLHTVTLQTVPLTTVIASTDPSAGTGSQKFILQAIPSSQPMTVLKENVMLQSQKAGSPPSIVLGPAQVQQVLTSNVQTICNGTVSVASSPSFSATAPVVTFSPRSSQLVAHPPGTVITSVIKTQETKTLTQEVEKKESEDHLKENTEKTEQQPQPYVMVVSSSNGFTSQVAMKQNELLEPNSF
# Procedure, shortened: as §1
# ELF4 = ELF4 (Homo sapiens, UniProt Q99607 1-663)
# Chain of ELF4 (Q99607 whole entry): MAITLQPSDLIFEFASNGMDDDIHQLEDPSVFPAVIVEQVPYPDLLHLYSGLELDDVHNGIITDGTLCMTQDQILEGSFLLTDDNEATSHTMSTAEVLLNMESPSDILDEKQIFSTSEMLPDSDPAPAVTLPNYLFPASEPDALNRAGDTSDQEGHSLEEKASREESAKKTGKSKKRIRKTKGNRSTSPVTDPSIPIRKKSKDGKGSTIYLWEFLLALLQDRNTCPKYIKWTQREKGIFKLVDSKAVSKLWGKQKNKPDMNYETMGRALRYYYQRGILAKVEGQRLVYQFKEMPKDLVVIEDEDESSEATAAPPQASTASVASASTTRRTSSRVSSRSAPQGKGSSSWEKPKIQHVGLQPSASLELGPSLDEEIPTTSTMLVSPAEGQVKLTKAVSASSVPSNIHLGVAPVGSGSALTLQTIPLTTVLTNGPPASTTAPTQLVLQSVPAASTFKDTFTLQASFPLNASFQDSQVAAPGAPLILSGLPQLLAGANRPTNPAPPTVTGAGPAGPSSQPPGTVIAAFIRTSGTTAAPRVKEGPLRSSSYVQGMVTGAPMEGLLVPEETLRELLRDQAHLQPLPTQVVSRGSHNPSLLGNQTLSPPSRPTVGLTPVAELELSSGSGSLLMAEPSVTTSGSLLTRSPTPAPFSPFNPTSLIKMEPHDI
# Procedure, shortened: as §1
# ETV2 = molecular target: T5, ETV2 (Homo sapiens, UniProt O00321 1-342)
# T5 sequence: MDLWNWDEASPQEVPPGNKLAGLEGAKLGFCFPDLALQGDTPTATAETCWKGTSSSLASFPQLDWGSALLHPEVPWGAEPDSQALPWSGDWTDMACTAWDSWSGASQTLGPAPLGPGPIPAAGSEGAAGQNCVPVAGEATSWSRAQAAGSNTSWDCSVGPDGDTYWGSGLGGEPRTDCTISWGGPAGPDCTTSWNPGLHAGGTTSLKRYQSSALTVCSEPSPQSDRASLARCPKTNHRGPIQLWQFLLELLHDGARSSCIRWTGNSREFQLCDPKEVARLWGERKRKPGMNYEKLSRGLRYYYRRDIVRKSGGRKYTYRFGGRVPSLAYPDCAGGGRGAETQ
# Procedure, shortened: as §1
# ETV1 = ETV1 (Homo sapiens, UniProt P50549 1-477)
# Chain of ETV1 (P50549 whole entry): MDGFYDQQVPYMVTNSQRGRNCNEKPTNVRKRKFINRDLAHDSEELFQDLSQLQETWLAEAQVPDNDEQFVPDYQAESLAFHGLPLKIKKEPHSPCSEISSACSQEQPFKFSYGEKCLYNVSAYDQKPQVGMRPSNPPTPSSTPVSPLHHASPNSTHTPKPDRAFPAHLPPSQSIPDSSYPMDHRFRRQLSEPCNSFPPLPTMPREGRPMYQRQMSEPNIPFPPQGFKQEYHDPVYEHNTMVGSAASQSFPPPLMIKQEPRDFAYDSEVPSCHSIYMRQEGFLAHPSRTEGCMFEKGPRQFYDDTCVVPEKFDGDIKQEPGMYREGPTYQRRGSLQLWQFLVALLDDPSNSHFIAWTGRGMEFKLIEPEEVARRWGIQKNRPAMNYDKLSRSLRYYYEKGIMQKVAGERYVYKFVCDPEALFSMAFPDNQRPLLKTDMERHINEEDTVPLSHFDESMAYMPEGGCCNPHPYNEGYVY
# Procedure, shortened: as §1
# ETV3L = molecular target: T6, ETV3L (Homo sapiens, UniProt Q6ZN32 1-361)
# T6 sequence: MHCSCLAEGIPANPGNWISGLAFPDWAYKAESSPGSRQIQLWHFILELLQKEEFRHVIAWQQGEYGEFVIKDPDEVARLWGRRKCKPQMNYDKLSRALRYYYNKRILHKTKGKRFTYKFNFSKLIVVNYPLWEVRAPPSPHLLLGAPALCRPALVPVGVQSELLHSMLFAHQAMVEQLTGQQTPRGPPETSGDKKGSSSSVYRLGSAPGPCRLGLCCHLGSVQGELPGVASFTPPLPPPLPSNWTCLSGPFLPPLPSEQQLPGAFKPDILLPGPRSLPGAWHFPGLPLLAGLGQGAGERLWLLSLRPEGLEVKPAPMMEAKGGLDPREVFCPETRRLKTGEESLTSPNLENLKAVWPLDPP
# Procedure, shortened: as §1
# SPDEF = molecular target: T7, SPDEF (Homo sapiens, UniProt O95238 1-335)
# T7 sequence: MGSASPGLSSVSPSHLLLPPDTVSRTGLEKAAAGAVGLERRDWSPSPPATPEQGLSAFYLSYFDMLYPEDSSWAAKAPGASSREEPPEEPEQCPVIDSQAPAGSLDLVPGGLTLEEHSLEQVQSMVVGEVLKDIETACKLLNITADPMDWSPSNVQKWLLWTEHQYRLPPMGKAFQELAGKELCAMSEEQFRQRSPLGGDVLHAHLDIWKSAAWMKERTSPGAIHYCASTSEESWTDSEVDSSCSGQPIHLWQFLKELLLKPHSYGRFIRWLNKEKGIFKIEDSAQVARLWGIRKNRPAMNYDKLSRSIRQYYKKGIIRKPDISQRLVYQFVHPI
# Procedure, shortened: as §1
# ETV3 = molecular target: T8, ETV3 (Homo sapiens, UniProt P41162-2 1-143)
# T8 sequence: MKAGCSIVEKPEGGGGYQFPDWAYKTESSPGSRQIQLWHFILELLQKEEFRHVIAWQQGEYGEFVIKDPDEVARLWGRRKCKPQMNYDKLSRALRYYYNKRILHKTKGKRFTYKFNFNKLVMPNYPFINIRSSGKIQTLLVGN
# Procedure, shortened: as §1
sequence,measurement,setting,value
TGTCAG,binding signal,SPIC,"1 fold enrichment (6-mer frequency, TF over GST control)"
same,binding signal,ELK4,"1.02 fold enrichment (6-mer frequency, TF over GST control)"
CTGTGG,binding signal,SPIC,"1.1 fold enrichment (6-mer frequency, TF over GST control)"
CCTAGG,binding signal,GABPA,"1.04 fold enrichment (6-mer frequency, TF over GST control)"
same,binding signal,ERG,"1 fold enrichment (6-mer frequency, TF over GST control)"
same,binding signal,ELF1,"1.07 fold enrichment (6-mer frequency, TF over GST control)"
same,binding signal,SPIC,"1.1 fold enrichment (6-mer frequency, TF over GST control)"
same,binding signal,ELF4,"1.07 fold enrichment (6-mer frequency, TF over GST control)"
same,binding signal,ELK4,"1.04 fold enrichment (6-mer frequency, TF over GST control)"
same,binding signal,ETV2,"1.03 fold enrichment (6-mer frequency, TF over GST control)"
same,binding signal,ETV1,"1.02 fold enrichment (6-mer frequency, TF over GST control)"
same,binding signal,ETV3L,"1.03 fold enrichment (6-mer frequency, TF over GST control)"
same,binding signal,SPDEF,"1.02 fold enrichment (6-mer frequency, TF over GST control)"
same,binding signal,ETV3,"1.1 fold enrichment (6-mer frequency, TF over GST control)"
